MARV entry inh: qHTS for inhibitors of binding or entry into cells for Marburg Virus | Marburg virus pseudotyped entry inhibition, cell reporter | Potency, µM (series often up to 37.8 µM), without a hit: at the highest dose activity change, negative = inhibition, most hits filed as inhibitors | 1.8% of 300,000 active | AID 540276, 2011; calls by dose curve; tested in HEK293 cells; note: potency is the fitted concentration of half-maximal effect; % is set by controls: 0 for no effect and ±100 for the full control effect
Vaccinia Venus: qHTS for Stage-Specific Inhibitors of Vaccinia Orthopoxvirus: Venus Reporter Primary qHTS. Potency, µM (highest dose often 36.5 µM), without a hit: at the top dose activity change, negative = inhibition, actives largely listed as inhibitors. 0.46% of 330,000 active. Vaccinia virus Venus reporter expression, fluorescence; calls by dose curve; tested in A549 cells; note: potency is the fitted concentration of half-maximal effect; % is set by controls: 0 for no effect and ±100 for the full control effect; nearly all actives have a fitted effect of over 30% in size
LASV entry inh: qHTS for Inhibitors of binding or entry into cells for Lassa Virus; Lassa virus pseudotype entry inhibition, cell reporter; Potency, µM (top dose mostly 37.9 µM), for the others: at the top dose activity change, negative = inhibition, most hits filed as inhibitors; 1.2% of 300,000 active; calls by dose curve; tested in HEK293 cells; note: potency is the fitted concentration of half-maximal effect; % is set by controls: 0 for no effect and ±100 for the full control effect; nearly all actives have a fitted effect of over 50% in size
Shiga toxin inh: A qHTS for Small Molecule Inhibitors of Shiga Toxin; 9.2% of 290,000 active; Vero cells, Shiga toxin protein synthesis inhibition reporter; inhibition, % at 38.7 µM; AID 2315, 2010; in the data active = inhibition mostly above about 28%, no sharp cut-off; inactive = mostly below about 43%; note: 0% is about no effect
Vaccinia mCherry: qHTS for Stage-Specific Inhibitors of Vaccinia Orthopoxvirus: mCherry Reporter Primary qHTS. Vaccinia virus mCherry reporter infection, fluorescence. Potency, µM (doses to about 36.5 µM), without a hit: at the highest dose activity change, negative = inhibition, most hits filed as inhibitors. 0.63% of 310,000 active. AID 720579, 2013; calls by dose curve; tested in A549 cells; note: potency is the fitted concentration of half-maximal effect; % is set by controls: 0 for no effect and ±100 for the full control effect; nearly all actives have a fitted effect of over 35% in size
Cycloheximide cs: Cycloheximide Counterscreen for Small Molecule Inhibitors of Shiga Toxin; cell reporter, cycloheximide protein synthesis inhibition counterscreen; max response, %; 12% of 300,000 active; AID 2314, 2010; in the data active = max response mostly above about 13%, no sharp cut-off; inactive = mostly below about 14%; note: read at 38.3 µM for the half of the compounds with a filed dose; 0% is about no effect
The depositor's hits bear a star; i = inactive; ? = inconclusive; . = not tested or not shown; [ ] = another dose, or the depositor's remark. This is one part of a sample in which hits are shown more often than they occur.

SMILES | MARV entry inh | Vaccinia Venus | LASV entry inh | Shiga toxin inh | Vaccinia mCherry | Cycloheximide cs
COc1cccc(NC(=O)CNC(=O)[C@@H]2Cc3ccccc3CN2C(=O)OC(C)(C)C)c1 | -9%[46.1 µM] | -23% | ? | -10 | -2% | -2
CS(=O)(=O)c1cccc(NC(=O)C2CCCN2S(=O)(=O)c2ccc(F)cc2)c1 (configuration not stated) | -3%[46.1 µM] | 10% | 1%[46.1 µM] | 5 | -7% | -6
COc1ccccc1-c1nc(COc2ccc(Cl)cc2Cl)no1 | 1% | -7% | 1% | 91* | -10% | 52*
O=S(=O)(Nc1ccc(-c2nc3cccnc3s2)cc1)c1cc(F)ccc1F | . | . | . | 67* | . | 37*
O=C(Nc1ccc(Cl)cc1)c1ccc2ncsc2c1 | . | . | . | 123* | . | 46*
Cc1ccc(S(=O)(=O)Oc2cccc3c(O)cccc23)cc1 | . | . | . | . | . | 18*
COc1ccccc1OCC(=O)Nc1ccc(NC(=O)COc2ccccc2OC)cc1 | ? | -19% | 5%[46.1 µM] | -8 | -1% | 6
COc1ccc(/C=C(\C#N)C(=O)N2COCC2(C)C)cc1 | . | . | . | 19 | . | 9
CCCCC(=O)c1ccc(O)cc1 | 16% | -23% | -1% | 42 | -11% | 15*
C/C=C/c1ccc(OCCOc2cc(C=O)ccc2OC)c(OC)c1 | -11% | -13% | 16% | 62* | -24% | 52*
CN(N=O)c1ccc(/C=C/c2ccccc2)cc1 | . | -9% | . | . | -10% | .
COc1cccc(CN2CCC3(CCC(CNC(=O)c4ccco4)O3)CC2)c1OC (configuration not stated) | . | 5% | . | . | -7% | .
c1ccc(SCCCCN2CCOCC2)cc1 | . | . | . | 42 | . | 15*
COC(=O)C1(C(=O)OC)CC(CO)C(=O)[C@H]1c1ccccc1 (some centres not stated) | -8%[14.2 µM] | . | . | . | . | .
Brc1ccccc1OCCCCn1cnc2ccccc21 | ? | -16% | ? | 42* | i | 26*
COc1ccc(NC(=O)CCc2c(C)nn(-c3ccc(N4CCCCC4)nn3)c2C)cc1Cl | . | -3% | -3%[46.1 µM] | . | 6% | .
O=C(Cc1ccccc1)N/N=C/c1ccccc1OCc1ccc(Cl)cc1 | 24% | -14% | -25% | -5 | i | 9
O=C(/C=C/c1ccc(Cl)cc1)N1CCC(c2nc3ccccc3o2)CC1 | ? | -6% | -1%[46.1 µM] | . | -5% | .
COc1ccc2c(C)cc(N3CCOCC3)nc2c1 | 27% | -11% | ? | 52* | -16% | 26*
COc1cccc2cc(CC(=O)c3cc(C)ccc3C)c(=O)oc12 | . | . | . | 71* | . | 28*
CCc1cc(C(=O)Nc2cnn(Cc3ccccc3C)c2)no1 | ? | -10% | ? | . | -12% | .
CSc1ccccc1OCc1cc(C(=O)NCCc2ccco2)no1 | ? | -4% | 6% | 59* | -14% | 35*
O=C(/C=C/c1ccc(F)cc1)c1cc(Br)ccc1O | 5%[46.1 µM] | 3% | ? | 77* | 12% | 15*
CC(C)(C)C(=O)CSc1ncnc2sc3c(c12)CCC3 | 3% | . | 2% | 67* | . | 44*
Cc1ccc(NC(=O)COc2ccccc2[N+](=O)[O-])nc1 | ? | 4% | ? | 56* | 0% | 14
SMILES | MARV entry inh | Vaccinia Venus | LASV entry inh | Shiga toxin inh | Vaccinia mCherry | Cycloheximide cs
CC1CCCN(C(=O)COC(=O)Cc2c(F)cccc2Cl)C1 (configuration not stated) | -6%[46.1 µM] | -1% | ? | 67* | -7% | 44*
COc1ccc(/C=C2/SC(=S)N(CCCC(=O)Nc3ccccc3C(=O)O)C2=O)cc1 | 7.9µM* | 20% | 2.8µM* | -10 | i | -10
Cc1ccc2nc(SCC(=O)c3ccc(O)cc3O)[nH]c2c1 | . | . | . | 49* | . | 46*
CCN(CC(=O)Nc1ccc(C)c(S(=O)(=O)N2CCOCC2)c1)Cc1ccccc1 | -18% | -19% | ? | . | -2% | .
Cc1cc(C)nc(S/C=C/C(=O)c2ccc(F)cc2)n1 | . | . | . | 68* | . | 37*
Cc1cc(C)cc(NS(=O)(=O)c2ccc3[nH]cc(C(=O)NCc4ccco4)c(=O)c3c2)c1 | ? | 11µM* | ? | -8 | 10µM* | -1
CC1(c2ccc(Cl)cc2)NC(=S)N2C1NC(=S)N2c1ccccc1 (configuration not stated) | -3%[46.1 µM] | -1% | -8% | -3 | ? | 2
Cc1cccc(NC(=O)Cn2nnc(-c3nc(-c4ccncc4)no3)c2N)c1 | . | -3% | ? | . | -10% | .

Assay outcomes from PubChem BioAssay.
